Screens as filed in PubChem.
Compounds with a hit are over-represented: about 8.7% of the library has one in this group of screens.
Vaccinia mCherry: qHTS for Stage-Specific Inhibitors of Vaccinia Orthopoxvirus: mCherry Reporter Primary qHTS; Vaccinia virus mCherry reporter infection, fluorescence; Potency, µM (highest dose often 36.5 µM), hits mostly inhibitors; hit rate 0.63% among 310,000; calls by dose curve; tested in A549 cells; further: nearly all actives have a fitted effect of over 35% in size
Vaccinia Venus: qHTS for Stage-Specific Inhibitors of Vaccinia Orthopoxvirus: Venus Reporter Primary qHTS. Vaccinia virus Venus reporter expression, fluorescence. AID 720580, 2013. hit rate 0.46% among 330,000. Potency, µM (top dose mostly 36.5 µM), hits mostly inhibitors; calls by dose curve; tested in A549 cells; further: nearly all actives have a fitted effect of over 30% in size
Pf growth 48h: Primary qHTS for delayed death inhibitors of the malarial parasite plastid, 48 hour incubation | P. falciparum luciferase growth in erythrocytes, 48 h | Potency, µM (top dose mostly 28.7 µM), hits mostly inhibitors | hit rate 5.9% among 310,000
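Growth was read as firefly luciferase luminescence after a 48 h, 37 C, 5% CO2 exposure of compounds to reporter-bearing P. falciparum cultures (0.1% parasitemia, 2% hematocrit final) in Albumax-supplemented RPMI 1640.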
Pf growth 96h: Primary qHTS for delayed death inhibitors of the malarial parasite plastid, 96 hour incubation; Potency, µM (series often up to 28.7 µM), hits mostly inhibitors; AID 504834, 2011; P. falciparum luciferase reporter growth, 96 h; hit rate 6.9% among 320,000
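Parasite growth measured via integrated firefly luciferase reporter in P. falciparum. Infected erythrocytes at 2% hematocrit, 0.05% parasitemia final were treated 96 hours at 37 C under 5% CO2, and luminescence was read.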
AMA1-RON2 inh: qHTS for Inhibitors of AMA1-RON; Towards Development of Antimalarial Drug Lead: Primary Screen. Plasmodium falciparum AMA1 (3D7) - RON2 peptide interaction. AlphaScreen AMA1-biotinylated RON2 peptide binding. Potency, µM (top dose mostly 58.2 µM), actives largely listed as inhibitors. hit rate 0.2% among 360,000; further: nearly all actives have a fitted effect of over 45% in size
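AMA1 (3D7) with his tag at 25 nM final met compounds first, then biotinylated RON2 peptide at 25 nM; detection used donor plus acceptor beads, 10 µg/mL apiece, read by AlphaScreen after 30 min at room temperature.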
Hits are given with their value; – = inactive; ? = inconclusive; · = not tested or not shown; [ ] = another dose, or the depositor's remark. Unless noted, the call rests on the fitted dose curve; in most records, active means well fitted curve in the direction sought with a large enough effect; inconclusive means small, poorly fitted or top-dose-only effect, or another doubt; inactive means no such curve, though single readings can be large; an effect the other way counts as inactive or inconclusive.

SMILES	Vaccinia mCherry	Vaccinia Venus	Pf growth 48h	Pf growth 96h	AMA1-RON2 inh
O=C(c1ccco1)N1N=C(c2ccncc2)CC1(O)C(F)(F)F (stereo not drawn)	–	–	–	5.2µM	–
COc1ccc(C(C(=O)NC2CCCCC2)N(C(=O)c2ccccn2)c2cccnc2)c(OC)c1 (stereo not drawn)	–	–	–	?	–
COc1ccccc1Nc1cc(C(=O)NC2CCC(C)CC2)c2ccccc2n1 (stereo not drawn)	–	–	·	·	·
CN(C)c1ccc(/C=C2/CCCc3c2nc2ccccc2c3C(=O)O)cc1	–	–	·	·	·
Cc1[nH]n(-c2ccccc2)c(=O)c1-c1ccc(Cl)cc1	–	–	·	2.08µM	–
Cc1ccc(C2(c3noc(CN(C)CCCN4CCOCC4)n3)CCCC2)cc1	·	·	–	8.3µM	·
CCN(CC)CCNC(=O)c1ccc(-c2nc(CN3CCc4ccccc43)c(C)o2)cc1	–	–	·	·	·
COC(=O)c1nc(NC(C)=O)n[nH]1	·	·	–	?	·
CN(C)c1ccc(CNC(=O)C2(C)Cc3c(-c4ccccc4)ccnc3O2)cc1 (stereo not drawn)	–	–	·	·	28µM
COc1ccc(OC)c(N(C)S(=O)(=O)c2ccc3c(c2)NC(=O)CC(=O)N3)c1	–	–	·	·	·
CCN(CC)S(=O)(=O)c1cc(-c2nnc(-c3ccc(Br)cc3)o2)ccc1Br	·	–	–	–	–
COc1cccc(-c2sc3ccccc3c2-c2ccc(OCCN3CCCC3)cc2)c1	?	13µM	·	·	?
COCC(C)NC(=O)c1cc2c(=O)n3cccc(C)c3nc2s1 (stereo not drawn)	–	–	·	·	·
CCN(CC)S(=O)(=O)c1cccc(NC(=O)CC2CCCC2)c1	–	–	–	–	–
COc1cccc(NC(=O)Cn2c(=O)n(CC(=O)NCCc3ccccc3)c(=O)c3sccc32)c1	–	–	·	·	·
CCCn1c2ccccc2c2cnn(CC(=O)NCCc3ccc(OCC)cc3)c(=O)c21	–	–	·	·	·
O=C(CSc1ccc(-c2cccnc2)nn1)Nc1ccccc1F	–	–	–	–	–
COc1ccccc1N(C(C)=O)C1=C(Cl)C(=O)c2ccccc2C1=O	?	?	·	·	13µM
CCCCc1ccc(NC(=O)CSC2=C(C#N)C(c3ccco3)C3=C(CCCC3=O)N2)cc1 (stereo not drawn)	–	–	1.9µM	?	–
O=C1c2ccccc2C(=O)c2c1ncn2-c1ccccc1	?	?	4.65µM	–	–
COc1cccc(-c2nc(S(=O)(=O)c3ccc(C)cc3)c(N3CCCCC3)o2)c1	–	–	·	·	·
COc1cc(OC)nc(-n2ncc(Br)c(Br)c2=O)n1	?	11µM	?	13µM	–
Nc1c(C(=O)Nc2ccccc2Cl)c2ccccn2c1C(=O)c1ccc(Cl)cc1	–	–	·	·	·
COC(=O)C1=C(C)N(Cc2ccccc2)C(=S)N[C@H]1c1cccc(F)c1	–	–	?	?	–
Cc1ccc(CNc2cc(-c3nn4c(C)nnc4s3)ccc2C)s1	–	–	11.7µM	?	–
SMILES	Vaccinia mCherry	Vaccinia Venus	Pf growth 48h	Pf growth 96h	AMA1-RON2 inh
CCNc1ccccc1CP(=O)(c1ccccc1)c1ccccc1O (stereo not drawn)	–	–	13µM	12µM	?
CCc1ccccc1NC(=O)CSc1ccsc1[N+](=O)[O-]	–	–	–	2.3µM	–
COc1ccc(Cl)cc1S(=O)(=O)N1CCCC(C(=O)NCCc2ccccc2)C1 (stereo not drawn)	?	–	–	10.4µM	–
CCOC(=O)C1CCN(CC(=O)Nc2c(C(=O)OC)[nH]c3ccccc23)CC1	·	·	·	–	·
CCC(=O)N1c2ccccc2CC1C(=O)NCCN1CCN(c2cccc(C(F)(F)F)c2)CC1 (stereo not drawn)	–	–	·	·	·
CC1CCN(c2ccc(NC(=O)C3CCCN3S(=O)(=O)c3ccc(F)cc3)cc2)CC1 (stereo not drawn)	·	·	?	12µM	–
CCc1ccc(-c2nn(CC(=O)NC3CCCCC3)c3c2cnc2ccc(F)cc23)cc1	–	–	·	·	·
Cc1cccc(NC2=C(NCCO)C(=O)c3ccccc3C2=O)c1	–	–	4.7µM	–	?
CC(NC(=O)c1cc(S(=O)(=O)N2CCOCC2)ccc1F)c1ccc(-n2ccnc2)cc1 (stereo not drawn)	·	·	–	9.3µM	–
CCc1ccccc1NC(=O)Cn1c(=O)n(CCc2ccccc2)c(=O)c2sc3ccccc3c21	–	–	·	·	·
C=CCN(CC=C)C(=O)c1ccc(OC2CCN(C(C)=O)CC2)c(OC)c1	·	·	?	2.9µM	–
CCC(C)N1C(=O)/C(=C/c2c(NCCCOC(C)C)nc3c(C)cccn3c2=O)SC1=S (stereo not drawn)	·	·	1.2µM	?	–
COc1ccc(C2c3c(n(C)c4ccccc34)C(=O)N2CC(=O)Nc2ccc(C)cc2Cl)cc1 (stereo not drawn)	–	–	·	·	·
CC1C(=O)N(Cc2ccc([N+](=O)[O-])cc2)c2ccccc2N1C(=O)c1c(F)cccc1F (stereo not drawn)	–	–	9.3µM	?	–
Cc1cc(C)c[n+](CC(=O)c2ccc(NC(=O)c3ccccc3)cc2)c1	–	–	?	–	–
CCS(=O)(=O)c1ccc(O)c(NC(=O)COc2ccc(OC)cc2)c1	–	–	–	?	–
Cc1ccc(S(=O)(=O)N2CCN(C(=S)NCc3ccc4c(c3)OCO4)CC2)cc1	–	–	1.9µM	?	–
Cc1cc(F)ccc1S(=O)(=O)N(C(=O)c1ccncc1)c1ccc(OC(=O)c2ccncc2)cc1	–	?	–	?	–
CCc1ccccc1NC(=O)CSc1ncc2c(n1)-c1ccccc1N(C)S2(=O)=O	–	–	·	·	·
CC(C)Oc1ccc(CNC(=O)Cn2ncn3nc(-c4cccs4)cc3c2=O)cc1	–	–	·	·	·
COc1ccc(C(C(=O)NC2CCCC2)N(Cc2cccnc2)C(=O)c2snc(C(N)=O)c2N)cc1 (stereo not drawn)	–	–	12µM	13µM	–
O=C(Nc1ccc(N2CCN(C(=O)c3ccc(Cl)cc3)CC2)cc1)c1cc2ccccc2o1	·	·	·	5.9µM	–
COc1ccc(S(=O)(=O)O/N=C2\CCSc3ccc(C)cc32)cc1	·	·	2.9µM	?	–
O=C(COC(=O)c1c2c(nc3ccccc13)CCCC2)Nc1ccc2c(c1)OCO2	·	–	?	10µM	–
COc1cccc(Oc2cn[nH]c2-c2ccc(OCC(=O)NN)cc2O)c1	·	·	?	?	–
Cc1ncc([N+](=O)[O-])n1CCOC(=O)NC(NCc1ccccc1)C(Cl)(Cl)Cl (stereo not drawn)	·	–	8.3µM	0.33µM	–
